The source of these data is PubChem BioAssay (NCI).

Among the test systems are NCI-H23 lung; NCI-H226 lung; NCI-H322M lung; HOP-62 NSCLC; NCI-H460 lung; HOP-92 NSCLC; NCI-H522 lung; A549/ATCC NSCLC; 786-0 renal; COLO 205 colon; DU-145 prostate; K-562 leukemia; MALME-3M melanoma; MDA-MB-231 breast; SF-268 CNS; SF-295 CNS; SF-539 CNS; UACC-257 melanoma; M14 melanoma.
What all share (assay): NCI-60 one-dose screen, 48 h (100 = growth as untreated, 0 = no growth, -100 = all killed)
Common to all, as to conditions: 10 µM

This is part of a sample that, as a whole, favours compounds with a hit. Of some 83,000 tested, about 20% had one in any assay.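 The test compound was applied at a single concentration to cells in 96-well plates for 48 hours, and percent growth was recorded.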 Unmarked numbers belong to inactive results. Active and inactive are the calls of the source. How the source made its calls: active means growth percent below 10; inactive means the rest.

`C#CCNC(=O)CCC(=O)OC[C@]12CC[C@@H](C(=C)C)[C@@H]1C1CC[C@@H]3[C@@]4(C)CCCNC(C)(C)[C@@H]4CC[C@@]3(C)[C@]1(C)CC2` (some centres not stated): the growth in the test on NCI-H23 lung was -91.8% (active); in the test on NCI-H226 lung, -80.8% (active); with NCI-H322M lung, 39.2%; with HOP-62 NSCLC it was -23.9% (active); with NCI-H460 lung, -74% (active); with HOP-92 NSCLC, -14.4% (active). Further, the growth in the test on NCI-H522 lung is -82.7% (active); in the test on A549/ATCC NSCLC, -76.5% (active); in the test with 786-0 renal, -58.3% (active); in the test with COLO 205 colon it was -83% (active); in the test on DU-145 prostate, 17.8%; in the test on K-562 leukemia, 3.14% (active). Also, the growth is -93.6% (active) in the test on MALME-3M melanoma; -47.9% (active) in the test with MDA-MB-231 breast; 42.8% in the test on SF-268 CNS; -85.5% (active) with SF-295 CNS; -99.3% (active) in the test with SF-539 CNS; -78.4% (active) in the test with UACC-257 melanoma. Further, the growth with M14 melanoma is -80.4% (active).
For the compound `COc1ccc2cc([C@H](C)C(=O)NCc3ccccc3)ccc2c1`, the growth in the test with NCI-H23 lung was 33.6%; in the test on NCI-H226 lung, 59.5%; with NCI-H322M lung, 49.7%; in the test with HOP-62 NSCLC it was 41.8%; with NCI-H460 lung it was 17.7%; with HOP-92 NSCLC, 104%. The growth in the test with NCI-H522 lung was -5.33% (active); in the test on A549/ATCC NSCLC it was 59.7%; in the test on 786-0 renal, 59.7%; in the test on COLO 205 colon, 0.915% (active); in the test on DU-145 prostate, 29.4%; in the test on K-562 leukemia, 20.1%. The growth in the test on MALME-3M melanoma is 55.2%; with MDA-MB-231 breast, 38.4%; with SF-268 CNS it was 60.2%; in the test with SF-295 CNS, 12.8%; with SF-539 CNS, 2.48% (active); in the test with UACC-257 melanoma, 64.7%. For the same compound, the growth in the test with M14 melanoma is 38.2%.
As for `C/C(=C\c1ccc(O)cc1O)c1ccc2ccc(O)cc2[o+]1`, the growth was 45.8% in the test with NCI-H23 lung; 66.2% with NCI-H226 lung; 78.1% in the test on NCI-H322M lung; 54.9% in the test with HOP-62 NSCLC; 56.8% in the test on NCI-H460 lung; 83.8% with HOP-92 NSCLC. Moreover, the growth was 55% with NCI-H522 lung; 91.9% in the test with A549/ATCC NSCLC; 52.9% in the test with 786-0 renal; 116% with COLO 205 colon; 25.8% in the test with DU-145 prostate; 72.7% with K-562 leukemia. Moreover, the growth in the test on MALME-3M melanoma was 56.8%; with MDA-MB-231 breast, 39.6%; in the test with SF-268 CNS, 116%; in the test on SF-295 CNS it was 80.6%; with SF-539 CNS, 72.4%; with UACC-257 melanoma, 84%. Moreover, in the test with M14 melanoma, the growth was 73.3%.
In the case of `CN1C(=O)N(C)C2SC(N/N=C/c3ccc(F)cc3)=NC21` (configuration not stated), the growth with NCI-H23 lung was 63.5%; in the test on NCI-H226 lung, 75.6%; in the test with NCI-H322M lung, 97.4%; with HOP-62 NSCLC, 53.5%; in the test on NCI-H460 lung, 32.6%; in the test with HOP-92 NSCLC, 71.1%. Further, the growth was 14.7% in the test with NCI-H522 lung; 49.6% in the test with A549/ATCC NSCLC; 50.2% in the test with 786-0 renal; 46.5% in the test on COLO 205 colon; 76.3% with DU-145 prostate; 15% in the test with K-562 leukemia. Moreover, the growth with MALME-3M melanoma is 40.1%; in the test with MDA-MB-231 breast, 38.7%; in the test with SF-268 CNS it was 52.1%; in the test with SF-295 CNS it was 30.8%; with SF-539 CNS, 29.3%; in the test on UACC-257 melanoma, 67.7%. Moreover, the growth in the test on M14 melanoma was 23.8%.
As for `O=c1[nH]c2ccccc2cc1CSc1ccc(Nc2nccc(-c3ccc4c(c3)OCO4)n2)cc1`, the growth was 86.1% in the test on NCI-H23 lung; 74% with NCI-H226 lung; 97.7% in the test on NCI-H322M lung; 84% in the test with HOP-62 NSCLC; 83.1% in the test on NCI-H460 lung; 78.6% in the test on HOP-92 NSCLC. The growth in the test with NCI-H522 lung was 96.9%; with A549/ATCC NSCLC, 76.7%; in the test with 786-0 renal, 84.7%; in the test with COLO 205 colon, 71.6%; in the test on DU-145 prostate, 77.5%; with K-562 leukemia it was 87.6%. Also, the growth in the test with MALME-3M melanoma was 55.2%; in the test on MDA-MB-231 breast it was 78.6%; in the test with SF-268 CNS it was 71.6%; in the test on SF-295 CNS, 101%; in the test on SF-539 CNS, 9.95% (active); with UACC-257 melanoma, 105%. In addition, the growth in the test with M14 melanoma was 82.4%.
In the case of `Cc1ccc2nc(COc3ccc(C(=O)NNC(=S)NC(=O)c4ccccc4)cc3)[nH]c2c1`, the growth is 53.3% in the test on NCI-H23 lung; 60.7% with NCI-H226 lung; 80.7% with NCI-H322M lung; 45.4% with HOP-62 NSCLC; 20.5% with NCI-H460 lung; 80.6% in the test with HOP-92 NSCLC. Moreover, the growth in the test on NCI-H522 lung is 60.5%; with A549/ATCC NSCLC it was 53.9%; with 786-0 renal, 74.4%; in the test on COLO 205 colon, 84%; in the test on DU-145 prostate, 64.7%; with K-562 leukemia it was 21.8%. The growth with MALME-3M melanoma is 80.9%; in the test on MDA-MB-231 breast, 71.5%; with SF-268 CNS, 55.2%; in the test with SF-295 CNS, 25.3%; in the test with SF-539 CNS, 41.9%; in the test with UACC-257 melanoma it was 83.4%. The growth with M14 melanoma is 65.2%.
Regarding `Cc1ccc(/C(CSc2nnc(-c3c[nH]c4ccccc34)n2-c2ccccc2)=N/O)cc1`, the growth with NCI-H23 lung was 53.3%; with NCI-H226 lung, -41.1% (active); in the test on NCI-H322M lung, -42.4% (active); with HOP-62 NSCLC it was -56.6% (active); in the test with NCI-H460 lung it was 1.99% (active); with HOP-92 NSCLC, -5.5% (active). Besides, the growth was 23.8% with NCI-H522 lung; 18.4% with A549/ATCC NSCLC; 2.17% (active) in the test on 786-0 renal; 12.4% in the test on COLO 205 colon; -60.2% (active) in the test with DU-145 prostate; 1.59% (active) in the test on K-562 leukemia. In addition, the growth was 16.7% in the test with MALME-3M melanoma; -82.1% (active) in the test on MDA-MB-231 breast; -60.1% (active) in the test on SF-268 CNS; -49.9% (active) in the test on SF-295 CNS; 10.1% in the test on SF-539 CNS; 35.7% in the test with UACC-257 melanoma. Moreover, in the test with M14 melanoma, the growth was -64.4% (active).
With `O=C(Cn1nc(-c2ccccc2)ccc1=O)NN1C(=O)c2ccccc2C1=O`, the growth in the test on NCI-H23 lung was 105%; in the test on NCI-H226 lung it was 101%; in the test on NCI-H322M lung, 117%; in the test on HOP-62 NSCLC, 102%; in the test on NCI-H460 lung, 99.7%; with HOP-92 NSCLC it was 125%. In addition, the growth is 77.5% with NCI-H522 lung; 108% with A549/ATCC NSCLC; 103% with 786-0 renal; 131% with COLO 205 colon; 105% in the test on DU-145 prostate; 99.8% in the test with K-562 leukemia. Also, the growth in the test with MALME-3M melanoma was 90.1%; with MDA-MB-231 breast it was 100%; with SF-268 CNS, 97.9%; in the test on SF-295 CNS, 96.5%; in the test with SF-539 CNS it was 91.2%; in the test on UACC-257 melanoma, 113%. For the same compound, the growth with M14 melanoma was 107%.
